From PubChem BioAssay AID1508601 (ICCB-Longwood Screening Facility, Harvard Medical School, 2020)
“And” between values parts separate entries of the source, which are not always exact repeats. Equal entries are not always repeated. In all, about 5,700 compounds went through this assay and about 85 (1%) were called active. No stated cut-off is given here; in the data, active means p53-positive nuclei above about 36% (passing the limit was not always enough); inactive means the rest. The full list was thinned out, with actives kept by preference. More than one record can exist for a structure, and the calls need not agree.

What was measured:
[1] = p53 stabilisation in HPV-positive human cells, imaging, p53-positive nuclei imaging, 24 h, 48 h (AID 1508601); settings: 24/48 h
[2] = biological target: Cellular tumor antigen p53 (Homo sapiens) (UniProt P04637); experiment: as above; settings: 24/48 h, stronger effect = higher value
[3] = measured here: cell number at 24 h, Library stock concentration: 80 uM
[4] = measured here: cell number at 24 h, Library stock concentration: 400 uM
[5] = measured here: cell number at 24 h, Library stock concentration: 2 mM
[6] = measured here: cell number at 24 h, Library stock concentration: 10 mM
[7] = measured here: cell number at 48 h, Library stock concentration: 80 uM
[8] = measured here: cell number at 48 h, Library stock concentration: 400 uM
[9] = measured here: cell number at 48 h, Library stock concentration: 2 mM
[10] = measured here: cell number at 48 h, Library stock concentration: 10 mM
[11] = Library stock concentration: 80 uM
[12] = Library stock concentration: 400 uM
[13] = Library stock concentration: 2 mM
[14] = Library stock concentration: 10 mM
[15] = measured here: p53 positive nuclei at 24 h, Library stock concentration: 80 uM
[16] = measured here: p53 positive nuclei at 24 h, Library stock concentration: 400 uM
[17] = measured here: p53 positive nuclei at 24 h, Library stock concentration: 2 mM
[18] = measured here: p53 positive nuclei at 24 h, Library stock concentration: 10 mM
[19] = measured here: cell number at 24 h, concentration not given here
[20] = measured here: cell number at 48 h, concentration not given here
[21] = measured here: p53 positive nuclei at 24 h, concentration not given here

Sequence of Cellular tumor antigen p53 (Homo sapiens) (P04637 whole entry, looked up): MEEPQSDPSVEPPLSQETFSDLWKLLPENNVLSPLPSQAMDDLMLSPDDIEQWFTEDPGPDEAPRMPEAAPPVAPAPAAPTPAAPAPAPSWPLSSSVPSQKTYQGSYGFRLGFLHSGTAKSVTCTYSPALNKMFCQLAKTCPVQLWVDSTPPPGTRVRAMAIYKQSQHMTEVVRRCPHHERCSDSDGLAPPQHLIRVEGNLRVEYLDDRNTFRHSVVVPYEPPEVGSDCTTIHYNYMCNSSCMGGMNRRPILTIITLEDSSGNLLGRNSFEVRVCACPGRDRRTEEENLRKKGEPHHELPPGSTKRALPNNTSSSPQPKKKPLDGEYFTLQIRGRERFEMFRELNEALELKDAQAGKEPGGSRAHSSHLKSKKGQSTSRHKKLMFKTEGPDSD

SMILES: CN(c1ccccc1CNc1nc(Nc2ccc3c(c2)CC(=O)N3)ncc1C(F)(F)F)S(C)(=O)=O
- nuclei count, normalised [1, 3]: 112% and 102%
- nuclei count, normalised [1, 4]: 112% and 102%
- nuclei count, normalised [1, 5]: 83.1% and 86.6%
- nuclei count, normalised [1, 6]: 33.4% and 36.5%
- nuclei count, normalised [1, 7]: 116% and 109%
- nuclei count, normalised [1, 8]: 120% and 115%
- nuclei count, normalised [1, 9]: 81.2% and 88.6%
- nuclei count, normalised [1, 10]: 22.6% and 25.6%
- p53-positive nuclei, normalised [2, 11]: -0.0383% (inactive) and 0.0654% (inactive)
- p53-positive nuclei, normalised [2, 12]: 0.0612% (inactive) and 0.141% (inactive)
- p53-positive nuclei, normalised [2, 13]: 1.2% (inactive) and 0.96% (inactive)
- p53-positive nuclei, normalised [2, 14]: 55.4% (inactive) and 54.9% (active)
- p53-positive nuclei, normalised [2, 15]: -0.06% and 0.248%
- p53-positive nuclei, normalised [2, 16]: 0.0578% and 0.322%
- p53-positive nuclei, normalised [2, 17]: 0.201% and 0.404%
- p53-positive nuclei, normalised [2, 18]: 43.5% and 27.2%

SMILES: CS(=O)(=O)c1cccc(CNc2nc(Nc3ccc4c(c3)CCC(=O)N4)ncc2C(F)(F)F)c1
- nuclei count, normalised [1, 3]: 112%
- nuclei count, normalised [1, 4]: 104%
- nuclei count, normalised [1, 5]: 111%
- nuclei count, normalised ([1]; measured here: cell number at 24 h, Library stock concentration: 3.33 mM): 70.4%
- nuclei count, normalised [1, 6]: 48.4%
- nuclei count, normalised [1, 7]: 115%
- nuclei count, normalised [1, 8]: 109%
- nuclei count, normalised [1, 9]: 115%
- nuclei count, normalised ([1]; measured here: cell number at 48 h, Library stock concentration: 3.33 mM): 76.2%
- nuclei count, normalised [1, 10]: 28.9%
- p53-positive nuclei, normalised [2, 11]: 0.032% (inactive)
- p53-positive nuclei, normalised [2, 12]: -0.135% (inactive)
- p53-positive nuclei, normalised [2, 13]: 0.159% (inactive)
- p53-positive nuclei, normalised ([2]; Library stock concentration: 3.33 mM): -0.301% (inactive)
- p53-positive nuclei, normalised [2, 14]: 1.33% (inactive)
- p53-positive nuclei, normalised [2, 15]: -0.0118%
- p53-positive nuclei, normalised [2, 16]: -0.00681%
- p53-positive nuclei, normalised [2, 17]: 0.177%
- p53-positive nuclei, normalised ([2]; measured here: p53 positive nuclei at 24 h, Library stock concentration: 3.33 mM): -0.516%
- p53-positive nuclei, normalised [2, 18]: 0.847%

SMILES: CNC(=O)c1ccc(Nc2ncc(C(F)(F)F)c(NCc3nccnc3N(C)S(C)(=O)=O)n2)cc1
- nuclei count, normalised ([1]; measured here: cell number at 24 h, Library stock concentration: 46 uM): 91.8%
- nuclei count, normalised ([1]; measured here: cell number at 24 h, Library stock concentration: 278 uM): 82%
- nuclei count, normalised ([1]; measured here: cell number at 24 h, Library stock concentration: 1.67 mM): 95.8%
- nuclei count, normalised [1, 6]: 47.5%
- nuclei count, normalised ([1]; measured here: cell number at 48 h, Library stock concentration: 46 uM): 91.6%
- nuclei count, normalised ([1]; measured here: cell number at 48 h, Library stock concentration: 278 uM): 86.7%
- nuclei count, normalised ([1]; measured here: cell number at 48 h, Library stock concentration: 1.67 mM): 108%
- nuclei count, normalised [1, 10]: 33.5%
- p53-positive nuclei, normalised ([2]; Library stock concentration: 46 uM): -0.225% (inactive)
- p53-positive nuclei, normalised ([2]; Library stock concentration: 278 uM): -0.256% (inactive)
- p53-positive nuclei, normalised ([2]; Library stock concentration: 1.67 mM): 0.138% (inactive)
- p53-positive nuclei, normalised [2, 14]: 14.9% (inactive)
- p53-positive nuclei, normalised ([2]; measured here: p53 positive nuclei at 24 h, Library stock concentration: 46 uM): -0.00777%
- p53-positive nuclei, normalised ([2]; measured here: p53 positive nuclei at 24 h, Library stock concentration: 278 uM): -0.0569%
- p53-positive nuclei, normalised ([2]; measured here: p53 positive nuclei at 24 h, Library stock concentration: 1.67 mM): 0.153%
- p53-positive nuclei, normalised [2, 18]: 8.89%

SMILES: CCCCC/C=C/C=C1/C=CC(=O)[C@@H]1C/C=C\CCCC(=O)O
- nuclei count, normalised [1, 19]: 106%
- nuclei count, normalised [1, 20]: 102%
- p53-positive nuclei, normalised ([2]; concentration not given here): 0.0559% (inactive)
- p53-positive nuclei, normalised [2, 21]: 0.0826%

SMILES: O=C(O)CCC/C=C\C[C@@H]1[C@@H](/C=C/[C@@H](O)COc2ccccc2)[C@H](O)C[C@@H]1O
- nuclei count, normalised [1, 19]: 96%
- nuclei count, normalised [1, 20]: 102%
- p53-positive nuclei, normalised ([2]; concentration not given here): -0.0602% (inactive)
- p53-positive nuclei, normalised [2, 21]: -0.00687%

SMILES: COC(=O)C#Cc1ccc([N+](=O)[O-])cc1
- nuclei count, normalised ([1]; measured here: cell number at 24 h, Library stock concentration: 500 nM): 110%
- nuclei count, normalised ([1]; measured here: cell number at 24 h, Library stock concentration: 1.5 uM): 114%
- nuclei count, normalised ([1]; measured here: cell number at 24 h, Library stock concentration: 4.6 uM): 106%
- nuclei count, normalised ([1]; measured here: cell number at 24 h, Library stock concentration: 13.7 uM): 116%
- nuclei count, normalised ([1]; measured here: cell number at 24 h, Library stock concentration: 41 uM): 110%
- nuclei count, normalised ([1]; measured here: cell number at 24 h, Library stock concentration: 123 uM): 103%
- nuclei count, normalised ([1]; measured here: cell number at 24 h, Library stock concentration: 370 uM): 118%
- nuclei count, normalised ([1]; measured here: cell number at 24 h, Library stock concentration: 1.111 mM): 107%
- nuclei count, normalised ([1]; measured here: cell number at 24 h, Library stock concentration: 3.333 mM): 74.6%
- nuclei count, normalised [1, 6]: 49.2%
- nuclei count, normalised ([1]; measured here: cell number at 48 h, Library stock concentration: 500 nM): 111%
- nuclei count, normalised ([1]; measured here: cell number at 48 h, Library stock concentration: 1.5 uM): 112%
- nuclei count, normalised ([1]; measured here: cell number at 48 h, Library stock concentration: 4.6 uM): 112%
- nuclei count, normalised ([1]; measured here: cell number at 48 h, Library stock concentration: 13.7 uM): 112%
- nuclei count, normalised ([1]; measured here: cell number at 48 h, Library stock concentration: 41 uM): 114%
- nuclei count, normalised ([1]; measured here: cell number at 48 h, Library stock concentration: 123 uM): 106%
- nuclei count, normalised ([1]; measured here: cell number at 48 h, Library stock concentration: 370 uM): 117%
- nuclei count, normalised ([1]; measured here: cell number at 48 h, Library stock concentration: 1.111 mM): 108%
- nuclei count, normalised ([1]; measured here: cell number at 48 h, Library stock concentration: 3.333 mM): 69.9%
- nuclei count, normalised [1, 10]: 32.5%
- p53-positive nuclei, normalised ([2]; Library stock concentration: 500 nM): -0.248% (inactive)
- p53-positive nuclei, normalised ([2]; Library stock concentration: 1.5 uM): 0.113% (inactive)
- p53-positive nuclei, normalised ([2]; Library stock concentration: 4.6 uM): -0.0386% (inactive)
- p53-positive nuclei, normalised ([2]; Library stock concentration: 13.7 uM): 0.351% (inactive)
- p53-positive nuclei, normalised ([2]; Library stock concentration: 41 uM): -0.0492% (inactive)
- p53-positive nuclei, normalised ([2]; Library stock concentration: 123 uM): 0.00469% (inactive)
- p53-positive nuclei, normalised ([2]; Library stock concentration: 370 uM): 0.132% (inactive)
- p53-positive nuclei, normalised ([2]; Library stock concentration: 1.111 mM): -0.122% (inactive)
- p53-positive nuclei, normalised ([2]; Library stock concentration: 3.333 mM): 0.307% (inactive)
- p53-positive nuclei, normalised [2, 14]: 69.2% (active)
- p53-positive nuclei, normalised ([2]; measured here: p53 positive nuclei at 24 h, Library stock concentration: 500 nM): -0.0875%
- p53-positive nuclei, normalised ([2]; measured here: p53 positive nuclei at 24 h, Library stock concentration: 1.5 uM): -0.0262%
- p53-positive nuclei, normalised ([2]; measured here: p53 positive nuclei at 24 h, Library stock concentration: 4.6 uM): -0.0872%
- p53-positive nuclei, normalised ([2]; measured here: p53 positive nuclei at 24 h, Library stock concentration: 13.7 uM): 0.099%
- p53-positive nuclei, normalised ([2]; measured here: p53 positive nuclei at 24 h, Library stock concentration: 41 uM): 0.0546%
- p53-positive nuclei, normalised ([2]; measured here: p53 positive nuclei at 24 h, Library stock concentration: 123 uM): -0.148%
- p53-positive nuclei, normalised ([2]; measured here: p53 positive nuclei at 24 h, Library stock concentration: 370 uM): -0.0792%
- p53-positive nuclei, normalised ([2]; measured here: p53 positive nuclei at 24 h, Library stock concentration: 1.111 mM): -0.148%
- p53-positive nuclei, normalised ([2]; measured here: p53 positive nuclei at 24 h, Library stock concentration: 3.333 mM): 0.591%
- p53-positive nuclei, normalised [2, 18]: 73.8%

SMILES: CC(=O)Nc1ccc(S(=O)(=O)Nc2ccc([N+](=O)[O-])cc2)cc1
- nuclei count, normalised [1, 19]: 87.2%
- nuclei count, normalised [1, 20]: 92.6%
- p53-positive nuclei, normalised ([2]; concentration not given here): -0.0672% (inactive)
- p53-positive nuclei, normalised [2, 21]: 0.0938%

SMILES: O=C(N[C@@H](CO)[C@H](O)c1ccc([N+](=O)[O-])cc1)C(Cl)Cl
- nuclei count, normalised [1, 19]: 109%
- nuclei count, normalised [1, 20]: 107%
- p53-positive nuclei, normalised ([2]; concentration not given here): -0.175% (inactive)
- p53-positive nuclei, normalised [2, 21]: -0.247%
